Results published in the GenesisPotency data set.
In all, about 1,300 compounds went through this assay and about 35 (3%) were called active. Another 48% or so got no clear call; they are omitted. The call rests on the fitted dose curve; in most records, active means well fitted inhibition curve with a large enough effect; inconclusive means small, poorly fitted or top-dose-only effect, or effect the other way; inactive means flat fitted curve, though single readings scatter. The entries come from a sample that favours actives as a whole.

Molecular target: T1, ATP-dependent 6-phosphofructokinase, Trypanosoma brucei brucei (UniProt O15648)
T1 sequence (whole entry): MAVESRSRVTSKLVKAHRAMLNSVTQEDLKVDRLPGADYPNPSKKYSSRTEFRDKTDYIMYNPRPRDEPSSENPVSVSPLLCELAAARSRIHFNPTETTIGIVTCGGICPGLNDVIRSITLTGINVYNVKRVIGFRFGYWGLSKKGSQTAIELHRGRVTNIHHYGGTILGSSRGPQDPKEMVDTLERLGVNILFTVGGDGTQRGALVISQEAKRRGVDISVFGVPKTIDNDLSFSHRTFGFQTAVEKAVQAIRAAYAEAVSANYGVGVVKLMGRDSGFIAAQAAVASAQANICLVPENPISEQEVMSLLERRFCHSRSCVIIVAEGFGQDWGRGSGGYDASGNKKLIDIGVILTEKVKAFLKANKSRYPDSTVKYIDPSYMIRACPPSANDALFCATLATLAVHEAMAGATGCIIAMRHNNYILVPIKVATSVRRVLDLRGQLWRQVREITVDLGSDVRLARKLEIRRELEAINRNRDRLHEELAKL
Test: qHTS Validation Assay to Find Inhibitors of T. brucei phosphofructokinase (AID 485368)

Row | Compound | outcome
1 | N.N.[Cl][Pt][Cl] | active
